The panel holds about 83,000 compounds, 20% with a hit somewhere; the sample as a whole holds those more often.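 Single-concentration screen, 48 h exposure, 96-well plates. Endpoint: percent growth. Below 10 = active.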 A number with no mark means an inactive call. The source made the active and inactive calls.

For this assay, the system named is HCT-15 colon. In words: NCI-60 one-dose screen, 48 h (100 = growth as untreated, 0 = no growth, -100 = all killed). Particulars: 10 µM unless noted.
`Cc1ccc(S(=O)(=O)c2nc(S(=O)(=O)c3ccc(C)cc3)c(Cl)s2)cc1`: the growth was -87.6% (active).
Turning to `CCCCSc1nc(Nc2ccc(C(C)=O)cc2)c(C#N)c(-c2ccc(OC)cc2)n1`, the growth is 74.9%.
Then `CCOC(=O)C1=C(N)N(c2ccccc2)C2=C(C(=O)CC(C)(C)C2)C1c1ccc([N+](=O)[O-])cc1` (stereo not drawn), with 86.4%; and `Cc1cccc(Nc2nc3ccccc3nc2/C=C/c2ccc(F)cc2)c1`, with 95.6%.
With `Cc1cccc(NC(=O)CN2CCN(c3ncnc4c3cnn4-c3ccccc3)CC2)c1`, the growth is 55.4%.
To `Cn1cc(-c2cc3nc(-c4c[nH]c5ccc(Br)cc45)cc(N)n3n2)c2ccccc21` belongs -85.2% (active); to `C#CCOc1ccc(/C=N/Nc2nc(-c3cc4cc(OC)ccc4oc3=O)cs2)cc1OC`, 60.5%.
In the case of `CC1(C)CC[C@]2(C(=O)O)CC[C@]3(C)C(=CCC4[C@@]5(C)C[C@@H](O)[C@@H]6OC(c7ccc(F)cc7)OC[C@@]6(C)C5CC[C@]43C)C2C1` (stereo partly drawn), the growth is 13.4%.
To `O=C(NN1C(=O)/C(=C/C=C/c2ccc([N+](=O)[O-])o2)SC1=S)c1cccc(O)c1` belongs -65.1% (active); to `Cc1ccc(C(=O)NN2C(=O)/C(=C/C=C/c3ccc([N+](=O)[O-])o3)SC2=S)cc1`, -66.1% (active).
For the compound `N/C(=N\c1nc2ccccc2s1)NC(=O)Nc1c(Cl)cccc1Cl`, the growth was 26.1%.
Turning to `O=C(CN1C(=O)/C(=C/c2ccccc2Cl)SC1=S)N1CCOCC1`, the growth is 45%.
As to `CN(C)c1nc(NCCNS(=O)(=O)c2ccc(C3=Nc4c(N)nc(N)nc4NC(c4ccc(C(F)(F)F)cc4)C3)cc2)nc(Nc2ccc(F)cc2)n1` (stereo not drawn), the growth was 18.7%.

Values taken from PubChem BioAssay (NCI).
